Source: PubChem BioAssay (NCATS)
Results filed as inconclusive are left out. Active and inactive are the calls of the source. Calls come from the whole dose curve; as a rule, active = well fitted cell-killing curve with a large enough effect; inconclusive = small, poorly fitted or top-dose-only effect, or effect the other way; inactive = flat fitted curve, though single readings scatter.

Columns and labels:
Experiment in all cases: Primary qHTS to identify gynecologic anti-cancer compounds using libraries of approved drugs and bioactive compounds (AID 1345084); note: nearly all actives have a fitted effect of over 55% in size
[1] = tested on: C33A; details: Gynecologic cancer cell panel viability, ATPlite luminescence, 48 h; series mostly up to 57.5 µM
How it was run: (§1)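 Cells, 1,000 per well, plated 16 h, then exposed 48 h at 37 C to compounds. Viability by ATPlite luminescence after 15 min at room temperature.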

[2] = tested on: CAOV3; details: Gynecologic cancer cell panel viability, ATPlite luminescence, 48 h; series mostly up to 57.5 µM
How it was run: as §1

[3] = tested on: CASKI; details: Gynecologic cancer cell panel viability, ATPlite luminescence, 48 h; series mostly up to 57.5 µM
How it was run: as §1

[4] = tested on: Es-2; details: Gynecologic cancer cell panel viability, ATPlite luminescence, 48 h; series mostly up to 57.5 µM
How it was run: as §1

[5] = tested on: HeLa; details: Gynecologic cancer cell panel viability, ATPlite luminescence, 48 h; series mostly up to 57.5 µM
How it was run: as §1

[6] = tested on: Hek293T; details: Gynecologic cancer cell panel viability, ATPlite luminescence, 48 h, control line for the selectivity index; series mostly up to 57.5 µM
How it was run: as §1

[7] = tested on: JEG-3; details: Gynecologic cancer cell panel viability, ATPlite luminescence, 48 h; series mostly up to 57.5 µM
How it was run: as §1

[8] = tested on: OV90; details: Gynecologic cancer cell panel viability, ATPlite luminescence, 48 h; series mostly up to 57.5 µM
How it was run: as §1

[9] = tested on: PA-1; details: Gynecologic cancer cell panel viability, ATPlite luminescence, 48 h; series mostly up to 57.5 µM
How it was run: as §1

[10] = tested on: Tov-21-G; details: Gynecologic cancer cell panel viability, ATPlite luminescence, 48 h; series mostly up to 57.5 µM
How it was run: as §1

[11] = tested on: Tov112D; details: Gynecologic cancer cell panel viability, ATPlite luminescence, 48 h; series mostly up to 57.5 µM
How it was run: as §1

Measured: Potency

Cc1nc(C)c(-c2ccc(C3CCC(CC(=O)O)CC3)cc2)nc1C(N)=O (configuration not stated)
inactive: all assays above

C=CC1(C)CC(OC(=O)/C(C)=C\COC(C)=O)C(C(=C)C(=O)O)C(O)C1C(=C)CO (configuration not stated)
inactive: all assays above

CC1(C)CCC2(C(=O)OC3OC(CO)C(O)C(O)C3O)CCC3(C)C(=CCC4C5(C)CCC(O)C(C)(C(=O)O)C5CCC43C)C2C1O (configuration not stated)
inactive: all assays above

Cc1cccc(C)c1OCc1cc(C(=O)N2CCC(c3ccncc3)CC2)no1
inactive: all assays above

CC(=O)c1ccc2c(c1)C(O)C(C(C)(C)O)O2 (configuration not stated)
inactive: all assays above

CCCCOC(=O)NC(=O)C1c2ccccc2Oc2ccccc21
inactive: all assays above

OC[C@H]1O[C@@H](O[C@H]2[C@H](OCc3ccccc3)O[C@H](CO[C@@H]3OC[C@@H](O)[C@H](O)[C@H]3O)[C@@H](O)[C@@H]2O)[C@H](O)[C@@H](O)[C@@H]1O
inactive: all assays above

c1ccc(N2CCN(CCc3nn[nH]n3)CC2)cc1
inactive: all assays above

CC(=O)OC1C[C@@]2(C)[C@@H](CC[C@@H](C)[C@]23Cc2c(O)cc4c(c2O3)CNC4=O)C(C)(C)[C@@H]1O (some centres not stated)
inactive: all assays above

CC1(C)CC[C@]2(C(=O)O[C@@H]3O[C@H](CO)[C@@H](O)[C@H](O)[C@H]3O)CC[C@]3(C)C(=CCC4[C@@]5(C)C[C@@H](O)[C@H](O)C(C)(C)C5CC[C@]43C)C2[C@@H]1O (some centres not stated)
inactive: all assays above

NC(=O)[C@H](O[C@@H]1O[C@H](CO)[C@@H](O)[C@H](O)[C@H]1O)c1ccccc1
inactive: all assays above

O=C(Nc1ccccc1)N1CCN(Cc2ccc3ccccc3n2)CC1
inactive: all assays above

CC(C)(C)CCN1C[C@@H]2C(CNC(=O)c3cc(Cl)cc(Cl)c3)[C@@H]2C1 (some centres not stated)
inactive: all assays above

COc1ccc(CCO[C@@H]2CCCC[C@H]2N2CC[C@@H](O)C2)cc1OC
inactive: all assays above

Clc1cc2c(NC3CCCC3)nnc(-c3ccncc3)c2cc1Cl
inactive: all assays above

NCc1c[nH]c(=S)n1[C@@H]1CCc2c(F)cc(F)cc2C1
inactive: all assays above

CC(C)(C(=O)NCC(F)(F)C(F)(F)F)C(=O)NC1C(=O)Nc2ccccc2-c2ccccc21 (configuration not stated)
inactive: all assays above
